{
  "source": "the supplement of paper PMC12282887",
  "assay_in_all_cases": "promoter activity interaction Z-score (Lux/OD deviation from empty-vector control); higher = stronger promoter induction by the compound",
  "key": {"[1]": {"tested_on": "E. coli BW25113 acrABp lux reporter", "outline": "(§1)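 E. coli BW25113, as wild type or one of three single-gene deletion strains, carried low-copy luxCDABE promoter reporters and grew in 40 µl LB Lennox in 384-well plates at 37°C, with OD600 and luminescence read every 30 min for 12 h. Each compound was run at four 1:2 dilutions in biological duplicates, integration spanned 0–8 h for wild type and 1–9 h for deletion strains, and wells under 10% of the median growth value were dropped. The score is the Z-transformed residual of growth-normalised luminescence fitted against a control.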"}, "[2]": {"tested_on": "E. coli BW25113 marRABp lux reporter", "outline": "as §1"}, "[3]": {"tested_on": "E. coli BW25113 micFp lux reporter", "outline": "as §1"}, "[4]": {"tested_on": "E. coli BW25113 ompFp lux reporter", "outline": "as §1"}, "[5]": {"settings": "0.011 µg/ml, genetic background: wild type"}, "[6]": {"settings": "0.011 µg/ml, genetic background: ΔmarA"}, "[7]": {"settings": "0.011 µg/ml, genetic background: Δrob"}, "[8]": {"settings": "0.011 µg/ml, genetic background: ΔsoxS"}, "[9]": {"settings": "0.023 µg/ml, genetic background: wild type"}, "[10]": {"settings": "0.023 µg/ml, genetic background: ΔmarA"}, "[11]": {"settings": "0.023 µg/ml, genetic background: Δrob"}, "[12]": {"settings": "0.023 µg/ml, genetic background: ΔsoxS"}, "[13]": {"settings": "0.046 µg/ml, genetic background: wild type"}, "[14]": {"settings": "0.046 µg/ml, genetic background: ΔmarA"}, "[15]": {"settings": "0.046 µg/ml, genetic background: Δrob"}, "[16]": {"settings": "0.046 µg/ml, genetic background: ΔsoxS"}, "[17]": {"settings": "0.091 µg/ml, genetic background: wild type"}, "[18]": {"settings": "0.091 µg/ml, genetic background: ΔmarA"}, "[19]": {"settings": "0.091 µg/ml, genetic background: Δrob"}, "[20]": {"settings": "0.091 µg/ml, genetic background: ΔsoxS"}},
  "note": "± gives the standard deviation of the averaged measurements.",
  "data": [
    {"compound": "C[C@@H]1O[C@@H]1P(=O)(O)O", "note": "[Fosfomycin]", "values": [
      {"measurement": "promoter activity interaction Z-score", "setting": "[1]; [5]", "result": "-0.0514 ± 0.17"},
      {"measurement": "promoter activity interaction Z-score", "setting": "[1]; [6]", "result": "0.0429 ± 0.25"},
      {"measurement": "promoter activity interaction Z-score", "setting": "[1]; [7]", "result": "0.201 ± 0.24"},
      {"measurement": "promoter activity interaction Z-score", "setting": "[1]; [8]", "result": "-0.0843 ± 0.31"},
      {"measurement": "promoter activity interaction Z-score", "setting": "[1]; [9]", "result": "0.134 ± 0.25"},
      {"measurement": "promoter activity interaction Z-score", "setting": "[1]; [10]", "result": "0.445 ± 0.43"},
      {"measurement": "promoter activity interaction Z-score", "setting": "[1]; [11]", "result": "0.174 ± 0.14"},
      {"measurement": "promoter activity interaction Z-score", "setting": "[1]; [12]", "result": "-0.242 ± 0.29"},
      {"measurement": "promoter activity interaction Z-score", "setting": "[1]; [13]", "result": "-0.142 ± 0.12"},
      {"measurement": "promoter activity interaction Z-score", "setting": "[1]; [14]", "result": "-0.284 ± 0.14"},
      {"measurement": "promoter activity interaction Z-score", "setting": "[1]; [15]", "result": "0.229 ± 0.37"},
      {"measurement": "promoter activity interaction Z-score", "setting": "[1]; [16]", "result": "0.118 ± 0.17"},
      {"measurement": "promoter activity interaction Z-score", "setting": "[1]; [17]", "result": "1.76 ± 0.8"},
      {"measurement": "promoter activity interaction Z-score", "setting": "[1]; [18]", "result": "2.58 ± 0.66"},
      {"measurement": "promoter activity interaction Z-score", "setting": "[1]; [19]", "result": "1.15 ± 0.18"},
      {"measurement": "promoter activity interaction Z-score", "setting": "[1]; [20]", "result": "0.198 ± 1.3"},
      {"measurement": "promoter activity interaction Z-score", "setting": "[2]; [5]", "result": "0.112 ± 0.27"},
      {"measurement": "promoter activity interaction Z-score", "setting": "[2]; [6]", "result": "0.0292 ± 0.18"},
      {"measurement": "promoter activity interaction Z-score", "setting": "[2]; [7]", "result": "-0.0327 ± 0.12"},
      {"measurement": "promoter activity interaction Z-score", "setting": "[2]; [8]", "result": "0.00491 ± 0.17"},
      {"measurement": "promoter activity interaction Z-score", "setting": "[2]; [9]", "result": "0.0365 ± 0.015"},
      {"measurement": "promoter activity interaction Z-score", "setting": "[2]; [10]", "result": "0.0557 ± 0.48"},
      {"measurement": "promoter activity interaction Z-score", "setting": "[2]; [11]", "result": "-0.0686 ± 0.17"},
      {"measurement": "promoter activity interaction Z-score", "setting": "[2]; [12]", "result": "-0.0756 ± 0.00091"},
      {"measurement": "promoter activity interaction Z-score", "setting": "[2]; [13]", "result": "-0.461 ± 0.53"},
      {"measurement": "promoter activity interaction Z-score", "setting": "[2]; [14]", "result": "-0.206 ± 0.0084"},
      {"measurement": "promoter activity interaction Z-score", "setting": "[2]; [15]", "result": "-0.0852 ± 0.1"},
      {"measurement": "promoter activity interaction Z-score", "setting": "[2]; [16]", "result": "0.136 ± 0.17"},
      {"measurement": "promoter activity interaction Z-score", "setting": "[2]; [17]", "result": "1.62 ± 0.061"},
      {"measurement": "promoter activity interaction Z-score", "setting": "[2]; [18]", "result": "1.31 ± 0.6"},
      {"measurement": "promoter activity interaction Z-score", "setting": "[2]; [19]", "result": "0.576 ± 0.054"},
      {"measurement": "promoter activity interaction Z-score", "setting": "[2]; [20]", "result": "1.75 ± 0.052"},
      {"measurement": "promoter activity interaction Z-score", "setting": "[3]; [5]", "result": "-0.227 ± 0.25"},
      {"measurement": "promoter activity interaction Z-score", "setting": "[3]; [6]", "result": "0.053 ± 0.061"},
      {"measurement": "promoter activity interaction Z-score", "setting": "[3]; [7]", "result": "-0.0521 ± 0.036"},
      {"measurement": "promoter activity interaction Z-score", "setting": "[3]; [8]", "result": "-0.3 ± 0.065"},
      {"measurement": "promoter activity interaction Z-score", "setting": "[3]; [9]", "result": "-0.0683 ± 0.18"},
      {"measurement": "promoter activity interaction Z-score", "setting": "[3]; [10]", "result": "0.0385 ± 0.078"},
      {"measurement": "promoter activity interaction Z-score", "setting": "[3]; [11]", "result": "-0.0229 ± 0.046"},
      {"measurement": "promoter activity interaction Z-score", "setting": "[3]; [12]", "result": "-0.31 ± 0.0043"},
      {"measurement": "promoter activity interaction Z-score", "setting": "[3]; [13]", "result": "-0.471 ± 0.25"},
      {"measurement": "promoter activity interaction Z-score", "setting": "[3]; [14]", "result": "-0.104 ± 0.084"},
      {"measurement": "promoter activity interaction Z-score", "setting": "[3]; [15]", "result": "-0.121 ± 0.023"},
      {"measurement": "promoter activity interaction Z-score", "setting": "[3]; [16]", "result": "0.017 ± 0.027"},
      {"measurement": "promoter activity interaction Z-score", "setting": "[3]; [17]", "result": "0.578 ± 0.33"},
      {"measurement": "promoter activity interaction Z-score", "setting": "[3]; [18]", "result": "-0.163 ± 0.034"},
      {"measurement": "promoter activity interaction Z-score", "setting": "[3]; [19]", "result": "-0.0601 ± 0.12"},
      {"measurement": "promoter activity interaction Z-score", "setting": "[3]; [20]", "result": "-0.264 ± 0.2"},
      {"measurement": "promoter activity interaction Z-score", "setting": "[4]; [5]", "result": "0.269 ± 0.034"},
      {"measurement": "promoter activity interaction Z-score", "setting": "[4]; [6]", "result": "0.352 ± 0.034"},
      {"measurement": "promoter activity interaction Z-score", "setting": "[4]; [7]", "result": "-0.181 ± 0.21"},
      {"measurement": "promoter activity interaction Z-score", "setting": "[4]; [8]", "result": "0.154 ± 0.62"},
      {"measurement": "promoter activity interaction Z-score", "setting": "[4]; [9]", "result": "0.162 ± 0.32"},
      {"measurement": "promoter activity interaction Z-score", "setting": "[4]; [10]", "result": "0.534 ± 0.28"},
      {"measurement": "promoter activity interaction Z-score", "setting": "[4]; [11]", "result": "0.297 ± 0.084"},
      {"measurement": "promoter activity interaction Z-score", "setting": "[4]; [12]", "result": "-0.146 ± 0.43"}
    ]}
  ]
}
